Results reported in PubChem BioAssay (NCATS).
Inconclusive results are not listed. Unmarked numbers belong to inactive results. The source made the active and inactive calls. Calls come from the whole dose curve; as a rule, active = well fitted inhibition curve with a large enough effect; inconclusive = small, poorly fitted or top-dose-only effect; inactive = flat fitted curve, though single readings scatter. Bridge positions count the residues as written; N and C are the ends. Square brackets hold non-standard residues; d marks the D form. Peptide text beside a SMILES is read from it. * marks the point of attachment. Octanoyl(6-Me) = CCC(C)CCCCC(=O)*; Dab = NCC[CH](N)C(=O)O

What follows are compounds tested on CP203 (assay: qHTS profiling for inhibitors of Plasmodium falciparum proliferation (AID 504749; note: nearly all actives have a fitted effect of over 60% in size;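 for activity, negative = inhibition: 0% = DMSO vehicle and full inhibition = artemisinin control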)). Conditions: P. falciparum in erythrocytes, SYBR Green DNA, 72 h; series mostly up to 28.7 µM; activity, negative = inhibition: at the top concentration.
Text: NIH National Institute of Allergy and Infectious Diseases [NIAID] NIH Chemical Genomics Center [NCGC] MLPCN Grant: None Assay Provider: Xinzhuan Su, NIAID NCGC Assay Overview: Plasmodium falciparum is a virulent malarial parasite that kills 1-2 million people worldwide each year. Transmitted by mosquitoes, the sporozoite form of the parasite enters the blood stream to infect hepatocytes, where they become merozoites that infect red blood cells (erythrocytes). Within erythrocytes, merozoites begin a […] cycle of growth and division, after which the parasite is released to infect new red blood cells. Gametocytes, which form within erythrocytes as well, circulate in the bloodstream and are ingested by the mosquito, thereby completing the life cycle. To profile malarial isolates for differential chemical responses and to identify inhibitors of malarial growth, an assay that measures P. falciparum growth and replication within erythrocytes was employed. This assay uses a DNA binding fluorescent dye (SYBR Green) to detect parasite DNA following cell lysis. Because mature erythrocytes lack DNA, only Plasmodium-derived DNA is detected.
NCGC Assay Protocol Summary: The SYBR Green viability assay was adapted from a method described previously (Plouffe et al., 2008). For screening 3 ul culture medium was dispensed into 1536 well black clear bottom plates (Aurora Biotechnologies) using a Multidrop Combi (Thermo Fisher Scientific Inc.), 23 nL compounds in DMSO were added by a pin tool (Kalypsys), and 5 ul of erythrocytes infected with P. falciparum (0.3% parasitemia, 2.5% hematocrit final concentration) were added. The plates were incubated at 37 C in a humidified incubator in 5% CO2 for 72 h, and 2 ul lysis buffer (20 mM Tris HCl, 10 mM EDTA, 0.16% saponin, 1.6% triton X, 10X SYBR Green I supplied as 10,000X […] by Invitrogen) was added to each well. The plates were mixed for 25 sec with gentle shaking and incubated overnight at room temperature in the dark. The following morning, fluorescence intensity at 485(14) nm excitation and 535(25) nm emission wavelengths was measured on an EnVision (Perkin Elmer) plate reader. Plate reads were normalized relative to the control inhibitor (0.29 uM artemisinin) and vehicle (DMSO) wells present on each plate and then corrected by an algorithm using vehicle-only control plates at the beginning and end of the compound plate stack.
Potency is the fitted concentration of half-maximal effect.

Row | Compound | Potency | activity, negative = inhibition [%]
1 | CC(=O)O[C@@]12CO[C@@H]1C[C@H](O)[C@@]1(C)C(=O)[C@H](O)C3=C(C)[C@@H](OC(=O)C(O)[C@@H](NC(=O)OC(C)(C)C)c4ccccc4)C[C@@](O)([C@@H](OC(=O)c4ccccc4)[C@H]21)C3(C)C (stereo partly drawn) | 0.0536 µM (active) | –
2 | C1OCOCO1 | – | -1.81
3 | CCC(C)n1ncn(-c2ccc(N3CCN(c4ccc(OCC5COC(Cn6cncn6)(c6ccc(Cl)cc6Cl)O5)cc4)CC3)cc2)c1=O (stereo not drawn) | – | 0.861
4 | CC1CCC(C(C)C)C(OC(=O)c2ccccc2O)C1 (stereo not drawn) | – | 7.72
5 | C/C=C\c1ccc(OC)cc1 | – | 1.19
6 | CN1CC[C@H](CN2c3ccccc3Sc3ccccc32)C1 | 9.53 µM (active) | –
7 | Nc1nc(Cl)nc2c1ncn2C1CC(O)C(CO)O1 (stereo not drawn) | – | -18.6
8 | CCC(C)CCCCC(=O)NC(CCN)C(=O)NC(C(=O)NC(CCN)C(=O)NC1CCNC(=O)C(C(C)O)NC(=O)C(CCN)NC(=O)C(CCN)NC(=O)C(CC(C)C)NC(=O)C(Cc2ccccc2)NC(=O)C(CCN)NC1=O)C(C)O (stereo not drawn) ({Octanoyl(6-Me)}-[Dab]T[Dab][Dab][Dab]FL[Dab][Dab]T; lactam 4-C; configuration not given here) | – | 11.3
9 | CN(C)CCCCCCN(C)C | – | -0.289
10 | CCN1/C(=C/C=C/C=C/c2sc3ccccc3[n+]2CC)Sc2ccccc21 | 6.75 µM (active) | –
11 | Cc1cc(CC(C)CC(C)(C)C)n(O)c(=O)c1 (stereo not drawn) | 3.38 µM (active) | –
12 | CC1(C)S[C@@H]2[C@H](NC(=O)COc3ccccc3)C(=O)N2[C@H]1C(=O)O | – | 6.75
13 | C=C[C@]1(C)C[C@@H](OC(=O)CSCCN(CC)CC)[C@]2(C)C(C)CC[C@]3(CCC(=O)[C@H]32)[C@@H](C)[C@@H]1O (stereo partly drawn) | 13.5 µM (active) | –
14 | NC1=NC(S)C2N=CN=C2N1 (stereo not drawn) | – | -4.77
15 | CC(C)CN(C[C@@H](OP(=O)(O)O)[C@H](Cc1ccccc1)NC(=O)O[C@@H]1CCOC1)S(=O)(=O)c1ccc(N)cc1 | – | 4.96
16 | CC(=O)OC1CC2CCC1(C)C2(C)C (stereo not drawn) | – | 1.73
17 | O=NCc1ccc([N+](=O)[O-])o1 | – | -5.93
18 | CO/N=C(/C(=O)N[C@@H]1C(=O)N2C(C(=O)O)=CCS[C@H]12)c1csc(N)n1 | – | 5.05
